Test results reported in PubChem BioAssay AID1851 (National Center for Advancing Translational Sciences (NCATS), 2009).
The campaign covered roughly 16,000 compounds. About 4,000 (25%) were called active. Not shown: some 26% with an inconclusive outcome. Only a sample is shown. Unmarked numbers belong to inactive results. Calls come from the whole dose curve; as a rule, active = well fitted curve in the direction sought with a large enough effect; inconclusive = small, poorly fitted or top-dose-only effect, or effect the other way; inactive = no such curve, though single readings can be large or run the other way.
% is set by controls: 0 for no effect and ±100 for the full control effect.

Each compound was assayed against Cytochrome P450 2C9 (Homo sapiens) (UniProt P11712) (assay: Cytochrome panel assay with activity outcomes). Settings: recombinant CYP, pro-luciferin dealkylation, luminescence, p450-cyp2c9; series mostly up to 57.1 µM; activity, negative = inhibition: at the top concentration.
Cytochrome P450 2C9 (Homo sapiens), sequence (P11712 whole entry, looked up): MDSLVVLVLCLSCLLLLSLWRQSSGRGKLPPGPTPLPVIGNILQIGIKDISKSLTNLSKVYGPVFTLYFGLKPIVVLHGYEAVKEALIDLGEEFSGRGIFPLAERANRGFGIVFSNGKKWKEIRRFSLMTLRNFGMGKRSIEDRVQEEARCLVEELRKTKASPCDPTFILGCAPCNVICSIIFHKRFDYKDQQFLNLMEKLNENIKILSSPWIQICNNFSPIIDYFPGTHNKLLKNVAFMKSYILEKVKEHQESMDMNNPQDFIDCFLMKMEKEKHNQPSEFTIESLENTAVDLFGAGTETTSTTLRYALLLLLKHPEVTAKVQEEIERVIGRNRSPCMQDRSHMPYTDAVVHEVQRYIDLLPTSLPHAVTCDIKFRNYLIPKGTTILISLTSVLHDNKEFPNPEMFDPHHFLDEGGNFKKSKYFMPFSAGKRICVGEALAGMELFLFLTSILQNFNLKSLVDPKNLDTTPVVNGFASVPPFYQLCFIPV
`CCC(=O)Nc1c2c(nc3c1CCC3)CCCC2` was tested, and the “activity, negative = inhibition” value was -14.1%. With `CC(C)(C)C(=O)N1CCN(c2ccc([N+](=O)[O-])c(NCC3CCCO3)c2)CC1` (stereo not drawn) the AC50 was 12.6 µM (active). In the case of `N#CCCn1c(=O)cnc2cnc(Oc3ccccc3)nc21`, the “activity, negative = inhibition” value is reported as 9.43%. With `O=C(c1ccc(C(F)(F)F)cc1)c1c[nH]c(C(=O)NCCCn2ccnc2)c1` the AC50 was 1.12 µM (active). `COC(=O)C/C=C\[C@H](C)[C@H](CO)NS(=O)(=O)c1ccc(C)cc1` showed an activity, negative = inhibition of 0.902% [at 11.4 µM]. `Cc1ccc(NCC(=O)N/N=C/c2ccc(OC(=O)c3ccco3)cc2)cc1` was tested, and the AC50 was 8.91 µM (active). For `Cc1ccc(S(=O)(=O)N2CCCC(C(=O)NCCCN3CCCCC3C)C2)cc1` (stereo not drawn), the “activity, negative = inhibition” value was -9.5%. In the case of `COc1ccc(NC(=O)N2CCC3(CC2)CCN(C(=O)c2cccc(F)c2)CC3)cc1`, the “activity, negative = inhibition” value is reported as -15.4%. In the case of `CC(C)c1ccc(/C=C2\C=C(c3ccc4ccccc4c3)OC2=O)cc1`, the activity, negative = inhibition is reported as -10% [at 11.4 µM]. `Cn1c(=O)n2n(c1=O)[C@H]1[C@H](O)[C@H]3O[C@@H]3/C(=N/OC[C@@H](O)COCc3ccco3)[C@@H]1CC2` gave an activity, negative = inhibition of -4.5% [at 11.4 µM]. `Cc1ccc(C)c(-n2c(CNC(=O)c3ccco3)nnc2SCC(=O)N2CCc3ccccc32)c1` was tested, and the “activity, negative = inhibition” value was -21.7%. `O=C(c1cccc(F)c1)N1CCC2(CCCN(Cc3ccncc3)C2)CC1` was tested, and the AC50 was 0.631 µM (active). With `C#CCCCO/N=C1/C[C@@H](O)[C@@H](O)[C@@H]2[C@@H]3C(=O)N([C@@H](C)c4ccccc4)C(=O)[C@H]3CC[C@H]12` the activity, negative = inhibition was -17.4% [at 11.4 µM]. `C=CCNC(=O)c1ccc(-c2nc(-c3ccc(Cl)c(Cl)c3)cs2)cc1` was tested, and the “activity, negative = inhibition” value was -18.2%. With `COc1cccc(NC(=O)CSc2nc3c(c(-c4ccco4)c2C#N)CCCC3)c1` the “activity, negative = inhibition” value was 6.49%. In the case of `Cc1ccccc1S(=O)(=O)Oc1ccccc1C(=O)Oc1ccccc1`, the AC50 is reported as 2.24 µM (active). `CSc1cccc(NC(=O)OC2CCCCCCCCCCC2)c1` was tested, and the activity, negative = inhibition was -17.7% [at 11.4 µM]. With `C[C@@H](C(=O)O)c1ccc(C[C@@H]2CCCC2=O)cc1` the “activity, negative = inhibition” value was -13.5%. For `CS(=O)(=O)Nc1c(O)ccc2c1CCC[C@H]2C1=NCCN1`, the “activity, negative = inhibition” value was 13.5%. In the case of `CCCn1nnnc1NC(=O)COc1ccc(Cl)cc1C`, the AC50 is reported as 10 µM (active). `O=C(CNC(=O)c1ccco1)OC(C(=O)c1ccccc1)c1ccccc1` (stereo not drawn) was tested, and the AC50 was 25.1 µM (active). With `COCCN=C1Sc2nc3c(C)cccc3cc2CN1Cc1ccco1` the AC50 was 4.47 µM (active). `COc1ccc2[nH]cc(CCNc3ncncc3-c3ccc(N(C)C)cc3)c2c1` was tested, and the AC50 was 0.501 µM (active). For `C[C@@H]1CN2[C@H](c3ccc(Br)cc3)[C@H](C)CC[C@H]2C(=O)O1`, the “activity, negative = inhibition” value was -3.17% [at 11.4 µM]. `CCOC(=O)c1cccc(NC(=O)COc2ccc([N+](=O)[O-])cc2)c1` was tested, and the AC50 was 14.1 µM (active). With `CN1Cc2c(C(=O)OC(C)(C)C)ncn2-c2ccsc2C1=O` the AC50 was 5.01 µM (active). With `Cc1ccc2c(c1)N(CC(=O)NC1CCCc3ccccc31)C(=O)CO2` (stereo not drawn) the “activity, negative = inhibition” value was 12.5%. In the case of `Cc1cccc(NC(=O)c2cc(N3C(=O)CCC3=O)ccc2Cl)n1`, the “activity, negative = inhibition” value is reported as -2.27%. For `COc1cccc(-c2nccc(NCc3ccc(OC)cc3OC)n2)c1`, the activity, negative = inhibition was -22.3% [at 2.29 µM]. Work on `Cn1c(=O)c2[nH]c(CSCc3ccccc3)nc2n(C)c1=O` yielded an activity, negative = inhibition of -13.3% [at 11.4 µM]. With `CN1CCN(c2nc(-c3ccccc3C(F)(F)F)nc3ccccc23)CC1` the activity, negative = inhibition was 1.94% [at 2.29 µM]. For `CCc1c(C(C)O)oc2ccc3c(C)cc(=O)oc3c12` (stereo not drawn), the AC50 was 7.94 µM (active). `C[C@H](O/N=C1/[C@H]2O[C@@H]2[C@@H](O)[C@H]2[C@H]1CCn1c(=O)n(-c3ccccc3)c(=O)n12)c1cn([C@H]2COC[C@H]2O)nn1` was tested, and the activity, negative = inhibition was 0.305% [at 11.4 µM]. With `O=C(N/N=C/c1ccccn1)c1ccc(Br)o1` the “activity, negative = inhibition” value was -46.8%. With `CC(=O)NS(=O)(=O)c1ccc(NC(=S)NC(=O)C(C)(C)C)cc1` the “activity, negative = inhibition” value was -2.25%. With `CNc1ncnc2c1ncn2[C@@H]1O[C@@H](CO)[C@H](O)[C@@H]1O` the “activity, negative = inhibition” value was -1.43%. In the case of `CC(Sc1nc(NCc2ccccc2)nc(N(C)C)n1)C(=O)Nc1ccccc1` (stereo not drawn), the AC50 is reported as 0.562 µM (active). With `CCn1c(SCc2nc3ccccc3[nH]2)nnc1-c1ccc(OC)cc1` the AC50 was 12.6 µM (active). With `O=S(=O)(O)c1ccc(-c2nnc(-c3ccccn3)nc2-c2ccc(S(=O)(=O)O)o2)o1` the activity, negative = inhibition was -9.22% [at 11.4 µM]. `CN1CCN(c2nc(-c3cccnc3)nc3ccccc23)CC1` was tested, and the activity, negative = inhibition was 16.9% [at 2.29 µM]. For `O=C(c1cc(C(F)(F)F)cc(C(F)(F)F)c1)N1CCC[C@@]2(CCN(Cc3ccccc3)C2)C1`, the “activity, negative = inhibition” value was 14.9%. `Cc1ccccc1NC(=O)C1CC(=O)N(c2ccc3c4c(cccc24)CC3)C1` (stereo not drawn) was tested, and the “activity, negative = inhibition” value was 12.2%. In the case of `CCOC(=O)c1c(C)nc2c(c1-c1ccccc1)C(=O)CCC2`, the AC50 is reported as 17.8 µM (active). With `CC(C)OC(=O)C(C)(C)Oc1ccc(C(=O)c2ccc(Cl)cc2)cc1` the “activity, negative = inhibition” value was -71.5% [at 25.6 µM]. `N#CC(=C(/N)Sc1ccccc1N)/C(C#N)=C(/N)Sc1ccccc1N` was tested, and the “activity, negative = inhibition” value was 3.74%. `Cc1c(CCO)c(=O)n(C)n1C(=O)c1ccc(F)cc1` was tested, and the “activity, negative = inhibition” value was 55%. For `O=S(=O)(c1cccc2cnccc12)N1CCNCC1`, the “activity, negative = inhibition” value was -17.9%. For `CCN(c1nc(N)c(C(=O)N=C(N)N)nc1Cl)C(C)C`, the “activity, negative = inhibition” value was 26.6%.
